Reference: PubChem BioAssay (EPA / NIEHS)
Records with an inconclusive call do not appear. The source holds several records for some structures; these can differ, active in one and inactive in another. Active and inactive are the calls of the source. The calls were made as follows: active = hit-call score of the fitted dose curve at least 0.9, where 1 is the maximum; inconclusive = response in the unintended direction; inactive = score below 0.9.

What follows are compounds tested against Mitogen-activated protein kinase 3 (Homo sapiens) (UniProt P27361) (assay: NVS_ENZ_hMAPK3: NovaScreen (NVS) Enzymatic Assay for human Mitogen-Activated Protein Kinase 3 (MAPK 3) (AID 2283177)).
Mitogen-activated protein kinase 3 (Homo sapiens), sequence (P27361 whole entry, looked up): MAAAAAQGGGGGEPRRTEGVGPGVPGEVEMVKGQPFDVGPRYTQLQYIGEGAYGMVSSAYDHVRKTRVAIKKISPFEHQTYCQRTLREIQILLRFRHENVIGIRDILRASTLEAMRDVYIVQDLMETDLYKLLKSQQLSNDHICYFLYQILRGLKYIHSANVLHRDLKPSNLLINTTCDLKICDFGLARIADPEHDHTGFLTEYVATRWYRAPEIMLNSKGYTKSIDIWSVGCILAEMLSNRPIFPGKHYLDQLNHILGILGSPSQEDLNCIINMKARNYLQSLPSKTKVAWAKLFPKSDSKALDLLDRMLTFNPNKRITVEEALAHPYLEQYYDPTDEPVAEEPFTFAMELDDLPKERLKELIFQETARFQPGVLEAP
Summary of the method: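 Chemicals were first tested in duplicate at 25 uM, with hits re-run as concentration series (max 50 uM). Recombinant enzyme activity, measured 1 h post-dose in a cell-free format, was read by fluorescence/mobility shift relative to DMSO.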

| SMILES | outcome | AC50 |
| --- | --- | --- |
| C[C@@H]1C[C@@H]([C@H](O)CC2CC(=O)NC(=O)C2)C(=O)[C@@H](C)C1 | inactive |  |
| CC12CC1(C)C(=O)N(c1cc(Cl)cc(Cl)c1)C2=O (stereo not drawn) |  | 40.6 µM (active) |
| Cn1sc(Cl)cc1=O | inactive |  |

These compounds were tested against human Matrix Metalloproteinase-1 (MMP1), MMP1 (gene 4312) (UniProt P03956) (assay: NVS_ENZ_hMMP1: NovaScreen (NVS) Enzymatic Assay for human Matrix Metalloproteinase-1 (MMP1) (AID 2283181)).
human Matrix Metalloproteinase-1 (MMP1), MMP1 (gene 4312), sequence (P03956 whole entry, looked up): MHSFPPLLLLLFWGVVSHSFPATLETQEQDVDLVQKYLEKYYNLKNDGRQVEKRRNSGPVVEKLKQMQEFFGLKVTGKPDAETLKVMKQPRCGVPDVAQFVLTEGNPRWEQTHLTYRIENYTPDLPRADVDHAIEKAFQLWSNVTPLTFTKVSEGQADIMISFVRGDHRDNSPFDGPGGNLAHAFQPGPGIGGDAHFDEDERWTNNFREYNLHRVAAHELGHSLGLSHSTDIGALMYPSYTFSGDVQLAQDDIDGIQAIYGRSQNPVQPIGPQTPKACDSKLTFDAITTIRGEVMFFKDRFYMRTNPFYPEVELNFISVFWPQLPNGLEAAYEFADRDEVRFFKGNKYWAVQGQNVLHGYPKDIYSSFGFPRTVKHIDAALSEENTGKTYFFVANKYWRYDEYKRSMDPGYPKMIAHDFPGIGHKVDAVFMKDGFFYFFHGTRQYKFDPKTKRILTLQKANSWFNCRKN
Summary of the method: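 Cell-free fluorescent substrate assay of human MMP1, read after 1 h. A single 25 uM duplicate screen was followed by concentration series to a maximum of 50 uM for actives meeting threshold; inhibition analysed against DMSO baseline.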

| SMILES | outcome | AC50 |
| --- | --- | --- |
| CCN1CCC2(CC1)COc1cc3c(cc12)N(C(=O)c1ccc(-c2ccc(-c4nnc(C)o4)cc2C)cc1)CC3 | inactive |  |
| O=C(O)C(Cl)(Cl)Cl | inactive |  |
| C=C(C)C(=O)[O][Sn]([CH2]CCC)([CH2]CCC)[CH2]CCC |  | 3.07 µM (active) |
| CC(=O)[O][Hg][c]1ccccc1 |  | 6.38 µM (active) |

Each compound was assayed against human Matrix Metalloproteinase-9 (MMP9), MMP9 (gene 4318) (UniProt P14780) (assay: NVS_ENZ_hMMP9: NovaScreen (NVS) Enzymatic Assay for human Matrix Metalloproteinase-9 (MMP9) (AID 2283190);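 also: cell-free recombinant MMP9 protease activity read by fluorescent substrate signal; active means inhibition seen as loss of fluorescence signal versus DMSO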).
human Matrix Metalloproteinase-9 (MMP9), MMP9 (gene 4318), sequence (P14780 whole entry, looked up): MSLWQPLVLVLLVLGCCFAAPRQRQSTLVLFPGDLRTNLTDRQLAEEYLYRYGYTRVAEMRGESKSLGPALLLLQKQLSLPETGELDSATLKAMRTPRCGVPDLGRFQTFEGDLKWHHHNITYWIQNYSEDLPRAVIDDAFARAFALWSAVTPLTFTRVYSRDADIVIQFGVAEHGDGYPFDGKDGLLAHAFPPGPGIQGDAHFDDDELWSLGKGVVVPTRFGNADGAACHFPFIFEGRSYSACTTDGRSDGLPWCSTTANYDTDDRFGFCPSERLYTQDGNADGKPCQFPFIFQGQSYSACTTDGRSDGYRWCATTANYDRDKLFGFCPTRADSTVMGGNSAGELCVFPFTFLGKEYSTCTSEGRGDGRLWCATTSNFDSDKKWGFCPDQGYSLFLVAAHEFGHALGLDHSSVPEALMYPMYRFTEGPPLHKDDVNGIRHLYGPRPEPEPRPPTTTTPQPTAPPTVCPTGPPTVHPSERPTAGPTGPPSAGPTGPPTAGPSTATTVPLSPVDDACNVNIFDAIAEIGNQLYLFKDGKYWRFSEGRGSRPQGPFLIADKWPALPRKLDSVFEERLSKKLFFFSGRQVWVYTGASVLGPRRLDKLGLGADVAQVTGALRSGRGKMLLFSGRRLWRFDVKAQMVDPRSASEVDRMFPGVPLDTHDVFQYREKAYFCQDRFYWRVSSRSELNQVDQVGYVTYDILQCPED
Summary of the method: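 Inhibition was scored as loss of fluorescence signal against DMSO controls. The recombinant protease was exposed to chemicals for 1 hour before reading; initial testing used 25 uM in duplicate.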

| SMILES | AC50 | outcome |
| --- | --- | --- |
| NC(=S)Nc1ccccc1 | 29.4 µM (active) |  |
| CCN1CCC2(CC1)COc1cc3c(cc12)N(C(=O)c1ccc(-c2ccc(-c4nnc(C)o4)cc2C)cc1)CC3 | 4.37 µM (active) |  |
| COc1cc(-c2ccc(N)c(OC)c2)ccc1N | 15.7 µM (active) | inactive |
| Clc1ccc(C2(Cn3cncn3)CC(Br)CO2)c(Cl)c1 (stereo not drawn) |  | inactive |
| CN(C)P(=O)(N(C)C)N(C)C | 6.94 µM (active) |  |
| Nc1cccc(Cl)c1 | 0.226 µM (active) |  |
| CCOC(=O)/C=C(C)/C=C/C[C@@H](C)CCCC(C)C |  | inactive |
| O=C(OC1CCCCC1)c1ccccc1C(=O)OC1CCCCC1 | 1.86 µM (active) |  |
| ClC1=C(Cl)[C@]2(Cl)[C@H]3[C@H]([C@H]4C=C[C@H]3C4)[C@@]1(Cl)C2(Cl)Cl | 102 µM (active) |  |
| Nc1ccc(-c2ccc(N)c(Cl)c2)cc1Cl | 0.597 µM (active) |  |
